Methyltransferases – Primary Screen for Target Class Profiling of Small Molecule Inhibitors of Methyltransferases; purified enzyme, MTase-Glo SAH luminescence; hits give low values; calls only at 40 µM; actives 3.9% (n = 25,000); AID 1745853, 2022; call rule not given here
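Each enzyme was reacted with SAM and its substrate, with compounds tested once at 40 uM; SAH formed was read by MTase-Glo luminescence.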
* marks the source's active call; other numbers are inactive results; i = inactive; + = active, no number. This is one part of a sample in which hits are shown more often than they occur. On the % scale 0 is the no-effect control and ±100 the full control effect.

SMILES	Methyltransferases
COc1cc(/C=C2\CCCN([C@@H](C)c3ccc(F)cc3)C2=O)ccc1-n1cnc(C)c1	+
C=Cc1ccc(CSc2nnc3n(CCCOC(C)C)c(=O)c4ccccc4n23)cc1	i
CC(C)OCCCn1c(=O)c2ccccc2n2c(CCC(=O)NCCc3ccc(Cl)cc3)nnc12	i
Cc1ccc(-n2ccnc2-c2cc3n(n2)CCNC3)cc1N1CCCC1=O	i
CNc1nc(Nc2ccc(C(=O)N3CCOCC3)cc2OC)ncc1Cl	i
CCOc1ccc(-c2ccnc(NC[C@@H]3CCCO3)n2)cc1C(=O)O	i
CCCn1c(=O)c2ccc(C(=O)NCC(C)C)cc2n2c(=O)n(Cc3ccc(F)cc3Cl)nc12	i
CCN1C(=O)c2c(C(=O)NCCc3cccc(C)c3)ncn2CC1(C)C(=O)NC1CCCC1 (configuration not stated)	i
Cc1ccc(CNC(=O)CSc2nnc3n(C)c(=O)c4ccc(C(=O)NC5CCCC5)cc4n23)cc1	i
O=C(Nc1ccc(Oc2ccccc2)cc1)N[C@H]1CO[C@H]2[C@@H]1OC[C@@H]2n1nnnc1Oc1ccc(-n2cncn2)cc1	i
c1ccc(CNc2nc(-c3ccccc3)no2)cc1	i
CC(C)Cn1c(=O)c2ccccc2n2c(=O)n(CC(=O)Nc3ccc4c(c3)OCCO4)nc12	i
CC1CCCC(NC(=O)C2(C)Cn3c(ccc3-c3ccco3)C(=O)N2Cc2ccco2)C1C (configuration not stated)	i
CSc1ccc(CCNC(=O)Cn2ccc3cc(S(=O)(=O)N4CCCCC4)ccc32)cc1	i
COc1ccccc1OC1CCN(Cc2ccccc2C#N)CC1	i
COc1ccc(-c2cc3n(n2)CC(C)(C(=O)NCc2ccccc2)N(Cc2ccccc2Cl)C3=O)cc1 (configuration not stated)	i
O=C(O[C@H]1[C@H](Oc2ccc(O)cc2CO)O[C@H](CO)[C@@H](O)[C@@H]1O)c1ccccc1	i
Cc1ccc(Cn2nc3n(C)c(=O)c4ccc(C(=O)NC5CCCCC5)cc4n3c2=O)cc1	i
Cc1ccccc1NC(=O)c1ncn2c1C(=O)N(C1CC1)C(C)(C(=O)NCc1ccc(F)cc1)C2 (configuration not stated)	i
CCc1ccccc1NC(=O)Cn1nc2n(C(C)C)c(=O)c3ccc(C(=O)NC4CCCC4)cc3n2c1=O	i
Cc1ccc(CNC(=O)CCc2nnc3n(Cc4ccc(Cl)cc4)c(=O)c4ccccc4n23)cc1	i
COc1ccc(/C=C/C(=O)O[C@@H]2[C@@H](OC(C)=O)[C@@H](OC(C)=O)[C@H](O[C@H]3[C@@H]4C=CO[C@@H](O[C@@H]5O[C@H](CO)[C@@H](O)[C@H](O)[C@H]5O)[C@@H]4[C@@]4(CO)O[C@@H]34)O[C@H]2C)cc1O	+
COc1ccc(-c2n[nH]n3c2nc(=O)c2ccc(C(=O)NC4CCCCC4)cc23)cc1	i
CC(C)CCNC(=O)C1c2c(n(C)c3ccccc23)SCC(=O)N1Cc1ccc(Cl)cc1 (configuration not stated)	i
O=C(NCC1CCCO1)c1cc(-c2ccccc2F)cc2c1OCCN2Cc1cccnc1 (configuration not stated)	i
SMILES	Methyltransferases
COc1ccc(CNC(=O)c2ccc3c(=O)nc4c(-c5ccc(C)cc5)n[nH]n4c3c2)cc1	i
COc1ccccc1C(=O)N1CCN(c2nccc(Nc3ccccc3Cl)n2)CC1	i
O=C(O)Cn1nnc(-c2ccc(CN(CCCCOc3ccc(CN4CCCC4)cc3)CCc3ccccc3)cc2)n1	+
CC1(C(=O)NC2CCCC2)Cn2c(nc3ccccc32)C(=O)N1Cc1cccc(Br)c1 (configuration not stated)	i
CCOCCCN1C(=O)c2cc3c(OC)ccc(OC)c3n2CC1(C)C(=O)NC1CCCCC1 (configuration not stated)	i
CCOc1ccc(NC(=O)N2Cc3c(sc4c3CCCC4)-n3cccc3C2c2ccccc2)cc1 (configuration not stated)	i
CC1CC(C)CN(S(=O)(=O)c2ccc3c(c2)oc(=O)n3CC(=O)N2CCc3ccccc3C2)C1 (configuration not stated)	i
CCNc1nc(Nc2cc(F)c(C(=O)N3CCOCC3)cc2OC)ncc1C(F)(F)F	+
O=C(/C=C/c1ccccc1)OC[C@]12O[C@H]1[C@@H](O)[C@@H]1C=CO[C@@H](O[C@@H]3O[C@H](CO)[C@@H](O)[C@H](O)[C@H]3O)[C@@H]12	+
CC(C)NC(=O)c1ccc2c(=O)n(C(C)C)c3nn(CC(=O)c4ccc(F)cc4)c(=O)n3c2c1	i
Cc1ccc(C)c(C(=O)Cn2nc3n(CCc4ccccc4)c(=O)c4ccccc4n3c2=O)c1	i
COc1cccc(S(=O)(=O)N2CCC(OCCOc3ccccc3)CC2)c1	i
O=C1CN(Cc2ccc(Br)cc2)S(=O)(=O)c2ccccc2N1Cc1ccccc1F	i
Clc1ccc(C2Nc3ccc(Br)cc3C3C=CCC32)cc1 (configuration not stated)	i
CCOc1ccc(CCNC(=O)CCc2nnc3n(Cc4ccc(Cl)cc4)c(=O)c4ccccc4n23)cc1	i
COC(=O)C1=CO[C@@H](O[C@@H]2O[C@H](CO)[C@@H](O)[C@H](O)[C@H]2O)[C@H]2[C@@H]1CC(OC)O[C@@H]2C (some centres not stated)	+
Cc1cc2c(cc1Cl)N(C(=O)Nc1ccnc3ccccc13)CC2	+
COc1ccc(CNC(=O)C(C)n2ccc3cc(S(=O)(=O)N4CCCC4)ccc32)c(OC)c1 (configuration not stated)	i
CNCCN(C)Cc1cn[nH]c1-c1ccc(OC2CC(OCCC3CCOCC3)C2)cc1 (configuration not stated)	+
Cc1ccccc1Cn1nc2n(CC(C)C)c(=O)c3ccc(C(=O)NC4CCCCC4)cc3n2c1=O	i
COc1ccc(OC)c(-c2nc3cc4c(cc3cc2CN2CCCOCC2)OCO4)c1	i
Cc1cc(C)cc(NC(=O)Cn2nc3n(C(C)C)c(=O)c4ccc(C(=O)NC5CCCC5)cc4n3c2=O)c1	i
CCOC(=O)c1cnc2ccc(C)cc2c1Nc1cccc(C)c1	i
COc1ccc(/C=C/c2nc(NCCCN(C)C)c3ccccc3n2)cc1	+
CCN1C(=O)c2cc(C(=O)NCCc3ccc(Cl)cc3)nn2CC1(C)C(=O)NC1CCCC1 (configuration not stated)	i
SMILES	Methyltransferases
O=C(NC1CCCN(c2cc(N3CCCC3)ncn2)C1)c1ccco1 (configuration not stated)	i
O=C(O)c1cc(-c2c(-c3ccccc3)nn3ccccc23)n[nH]c1=O	i
COc1ccc2[nH]cc(C(=O)Cn3nc4n(Cc5ccc(F)cc5)c(=O)c5ccccc5n4c3=O)c2c1	i
CC(=O)Nc1c2n(c3ccc(F)cc13)CC(C)(C(=O)NC1CCCCC1)N(Cc1cccs1)C2=O (configuration not stated)	i
CC(C)=CCC/C(C)=C/CCC1(C)Oc2c(c(O)cc3c2CN(C(CCC(=O)O)C(=O)O)C3=O)CC1O (configuration not stated)	i
CN(C)c1nc(NC2CCC(NCCc3ccc(Br)cc3OC(F)(F)F)CC2)nc2ccccc12 (configuration not stated)	+
Cc1cc2c(cc3n2CC(C)(C(=O)NC2CCCCCCC2)N(CCc2ccccc2)C3=O)o1 (configuration not stated)	i
O=C(CCc1nnc2n(Cc3ccc(Cl)cc3)c(=O)c3ccccc3n12)N1CCc2ccccc2C1	i
COc1ccc(-c2nnc(-c3ccc(Cl)c(S(=O)(=O)N4CCC(C)CC4)c3)o2)cc1OC	i
N.N.N.N.N.N.N.N.N.N.N.N.N.N.O.O.[Ru+4].[Ru+5].[Ru+5]	+

Source: PubChem (National Center for Advancing Translational Sciences (NCATS))
